# HT1080NT lethal = kills 2HG-producing HT-1080-NT fibrosarcoma cells. HT-1080-NT fibrosarcoma viability, CellTiter-Glo ATP luminescence, 48 h. Potency, µM (series often up to 46.1 µM), inactives show top-dose activity, negative = less viability, usual class: cytotoxic. actives 1.6% (n = 360,000). AID 686970;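 note: NT is the 2HG producing partner of a matched IDH1 knockdown line; potency is the fitted concentration of half-maximal effect; 0% = DMSO-treated cells and -100% = media-only wells without cells; nearly all actives have a fitted effect of over 55% in size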
#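 A 48-hour cytotoxicity screen used HT-1080-NT cells plated 2 hours before compound delivery. ATP-based CellTiter-Glo luminescence measured viability, normalized to DMSO and no-cell controls.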
# DT40 TDP1 CPT = DT40-hTDP1 cell growth loss with CPT. actives 12% (n = 420,000). AID 686979. chicken DT40 Tdp1-/-;hTDP1 cells + 20 nM CPT, ATP luminescence, 48 h. Potency, µM (titrated, usually from 46.2 µM), for inactives: top-dose activity change, negative = growth inhibition, hits mostly inhibitors; note: potency is the fitted concentration of half-maximal effect; nearly all actives have a fitted effect of over 55% in size
#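 Chicken DT40 Tdp1-/- cells stably complemented with human TDP1 were seeded at 400 cells/well in medium containing 20 nM camptothecin, exposed to pin-transferred compounds, and grown at 37 °C for at least 48 hr. Viability was read as ATP luminescence.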
# IL-1B inflam inh = blocks inflammasome-driven IL-1 beta release | THP-1 LPS/ATP IL-1B secretion, AlphaLISA, 16 h; hits give low values | AID 743279 | activity change, % at 57.5 µM | actives 4.7% (n = 360,000); in the data active = activity change below about -50%; inconclusive = mostly about -30% to -49%
#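 THP-1 cells pretreated 1 hr with compounds (up to 57.5 uM final), then stimulated with LPS (250 ng/mL final) plus ATP (1.25 mM final); secreted IL-1B measured by AlphaLISA after 16 hr, decreased signal indicating inhibition.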
# HT1080 IDH1KD tx = toxicity to HT-1080 IDH1 knockdown cells (counter line). HT-1080 IDH1 knockdown viability, ATP luminescence, 48 h. Potency, µM (titrated, usually from 46.1 µM), for inactives: top-dose activity, negative = toxicity, hits mostly cytotoxic. actives 2% (n = 360,000);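 note: potency is the fitted concentration of half-maximal effect; 0% = DMSO wells and -100% = cell-free medium wells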
#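 Assay cells: HT-1080 with IDH1 knockdown, 750 per well, RPMI/5% FBS. Exposure: 48 h at 37 °C following 2 h pre-incubation. Read: CellTiter-Glo luminescence; fitted concentration-response, curve class assigned.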
# 12-LOX inh = inhibitors of human 12S-lipoxygenase ALOX12; P18054; purified 12hLO, xylenol orange hydroperoxide absorbance; Potency, µM (top dose mostly 108 µM), for the others: top-dose activity change, negative = inhibition, most hits filed as inhibitors; actives 1.1% (n = 580,000); note: potency is the fitted concentration of half-maximal effect
# Target sequence (P18054 whole entry, looked up): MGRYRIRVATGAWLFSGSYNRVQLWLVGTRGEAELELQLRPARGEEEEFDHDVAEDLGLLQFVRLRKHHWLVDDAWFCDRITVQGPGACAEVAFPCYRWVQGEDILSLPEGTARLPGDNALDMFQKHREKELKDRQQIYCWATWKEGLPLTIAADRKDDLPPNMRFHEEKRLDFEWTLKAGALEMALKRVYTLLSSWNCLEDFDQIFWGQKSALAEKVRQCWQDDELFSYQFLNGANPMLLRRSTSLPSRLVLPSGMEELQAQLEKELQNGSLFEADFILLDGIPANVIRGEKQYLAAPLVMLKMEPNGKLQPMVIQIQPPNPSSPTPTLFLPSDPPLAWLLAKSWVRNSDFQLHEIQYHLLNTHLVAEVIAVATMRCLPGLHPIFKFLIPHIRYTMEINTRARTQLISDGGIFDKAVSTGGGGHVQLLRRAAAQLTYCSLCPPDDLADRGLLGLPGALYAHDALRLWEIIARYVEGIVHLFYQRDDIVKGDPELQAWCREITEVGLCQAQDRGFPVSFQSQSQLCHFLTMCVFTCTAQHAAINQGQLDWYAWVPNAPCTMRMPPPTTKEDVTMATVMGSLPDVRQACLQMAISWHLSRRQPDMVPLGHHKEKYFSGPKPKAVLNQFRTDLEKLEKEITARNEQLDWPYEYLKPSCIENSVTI
#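 Purified human 12hLO at 150 nM in 25 mM Hepes, 0.01% Triton X-100, pH 7.0, preincubated 15 min at room temperature with compound. Reaction started with 40 uM arachidonic acid, 30 min at room temperature. Hydroperoxide measured by Fe-xylenol orange, 573/405 nm absorbance ratio.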
# DT40 TDP1 no CPT = qHTS for Inhibitors of human tyrosyl-DNA phosphodiesterase 1 (TDP1): qHTS in cells in absence of CPT. DT40 Tdp1-/- hTDP1 cells, no CPT, ATP luminescence, 48 h. Potency, µM (top dose mostly 46.2 µM), inactives show top-dose activity change, negative = growth inhibition, most hits filed as inhibitors. actives 15% (n = 420,000); note: potency is the fitted concentration of half-maximal effect; nearly all actives have a fitted effect of over 55% in size
#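 Luminescent ATP content (CellTiter-Glo) served as the growth readout. Knockout chicken DT40 cells expressing human TDP1 were exposed to compounds without camptothecin for a minimum 48 hr at 37 °C.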
# Starred values were filed as active, the others as inactive; ? = inconclusive; · = no result shown; ! = a repeat was not active; [ ] = another dose, or the depositor's remark. This excerpt belongs to a sample that is enriched for hits. Unless noted, calls come from the whole dose curve; as a rule, active = well fitted curve in the direction sought with a large enough effect; inconclusive = small, poorly fitted or top-dose-only effect, or another doubt; inactive = no such curve, though single readings can be large; an effect the other way counts as inactive or inconclusive. Unless noted, % is set by controls: 0 for no effect and ±100 for the full control effect.
SMILES,HT1080NT lethal,DT40 TDP1 CPT,IL-1B inflam inh,HT1080 IDH1KD tx,12-LOX inh,DT40 TDP1 no CPT
O=C(c1ccc(F)cc1)c1ccc(N2CCCCCC2)cc1,·,·,·,·,-28%,·
Clc1nc2ccccc2nc1-c1ccccc1,22%,-17%,2,15%,3%,-23%
O=C1CCCCC(CNC(=O)c2ccc3ccccc3n2)N1 (configuration not stated),·,·,·,·,-1%,·
Cc1ccc(Nc2nc(NCCO)c3ccccc3n2)cc1C,23µM*,?,-99*,23µM*,?,16µM*
N#Cc1c(N)[nH]c2ccc(Sc3ccccc3)cc12,3.3µM*,0.73µM*,-8,7.3µM*,?,0.73µM*
Cc1cccc(Cn2c(NCC(C)O)nc3c2c(=O)n(C)c(=O)n3C)c1 (configuration not stated),-6%,12µM*,-11,-12%,0%,10µM*
CCN(CC)Cc1cc(Oc2ccc(O)c(CN(CC)CC)c2)ccc1O,-4%,21µM*,-72*,11%,·,23µM*
COc1ccc(CNC(=O)C2(CC3CC(c4ccccc4)=NO3)CCN(C(=O)C3(C)CC3)CC2)cc1 (configuration not stated),0%,?,-17,3%,-12%,-22%
COc1ccc(S(=O)(=O)c2cn(C)c3cc(N4CCCCCC4)c(F)cc3c2=O)cc1,·,18µM*,·,·,-6%,15µM*
C[S+](C)CC(=O)c1ccc2ccccc2c1,·,-15%,·,·,·,-12%
COCCCN(CCC(=O)NCCOC)C(=O)c1cc(C)oc1C,·,·,·,·,27%,·
CCOc1ccccc1NC(=O)C1CCCN1S(=O)(=O)c1ccc2nc(-c3ccccc3)[nH]c2c1 (configuration not stated),·,10µM*,·,·,-4%,6.5µM*
O=C(NC1CC1)[C@H]1O[C@H](CCN2CCN(Cc3ccccc3)CC2)CC[C@@H]1O,·,·,·,·,-20%[176 µM],·
CC1=CC(C)(C)NC(=S)N1c1ccc2ccccc2c1,5.6µM*,?,11,7.1µM*!,?,?
CNC(=S)NNC(=O)C1CC1,·,·,·,·,-5%,·
O=C1NCc2ccccc2CC12CCCN(Cc1cc(F)ccc1F)C2 (configuration not stated),·,·,·,·,3%[6.33 µM],·
COCCCNC(=O)/C(C#N)=C/c1c(N2CCN(c3cccc(Cl)c3)CC2)nc2c(C)cccn2c1=O,3%,?,-66*,1%,4%,?
O=C(O)c1cccc(C2CCCN(C(=O)CCn3nnc4ccccc43)C2)c1 (configuration not stated),·,·,·,·,37%,·
Cc1cccc(Oc2sc(C(=O)c3ccccc3)c(N)c2C#N)c1,?,?,-86*,?,?,?
O=C(CCC1CCCN(S(=O)(=O)c2ccc(F)cc2)C1)NCCN1CCOCC1 (configuration not stated),·,·,·,·,39%,·
O=C(O)c1cn(C2CC2)c2cc(N3CCN(S(=O)(=O)c4ccc5c(c4)OCCO5)CC3)c(F)cc2c1=O,?,15µM*,32,?,-3%,15µM*
C=C1CCN([C@@H](C)C(=O)NCc2cc(OC)c(OC)c(OC)c2)S(=O)(=O)c2ccccc21,9%,?,3,6%,3%,?
Nc1nccc2c1ncn2C1OC(CO)C(O)C1O (configuration not stated),-5%,7.3µM*,?,-16%,0%,5.8µM*
CCN(CC)C(=O)N1CCN(C)CC1,17%,1µM*!,-13,17%,4%,?
CC1CCN(C(CNC(=O)c2ccccc2SC(F)F)c2cccs2)CC1 (configuration not stated),·,·,·,·,32µM*,·
SMILES,HT1080NT lethal,DT40 TDP1 CPT,IL-1B inflam inh,HT1080 IDH1KD tx,12-LOX inh,DT40 TDP1 no CPT
O=C(Nc1cccc(-c2nc3ncccc3o2)c1)c1sc2ccccc2c1Cl,13%,10µM*,5,10%,6%,?
CCc1ccc(Nc2nnc(Cc3ccc(OC)c(OC)c3)c(=O)[nH]2)cc1,·,·,·,·,-2%,·
CC(=O)NC1(C)CCN(Cc2cccc(-c3ccc4c(ccn4C)c3)c2)C1 (configuration not stated),·,·,·,·,32µM*,·
CC(=O)NC(c1cccc([N+](=O)[O-])c1)c1ccc2cccnc2c1O (configuration not stated),?,2.6µM*,189,?,11%,1µM*
CCN(CC)c1nc(C#N)cc(-c2ccc(OC)cc2)n1,?,8.2µM*,-9,?,-35%,10µM*
CCCc1cc(C(=O)N2CCN(C)C3(CCC(=O)N(CC)CC3)C2)n(C)n1 (configuration not stated),·,·,·,·,32%,·
CCC/C(C#Cc1ccsc1)=C1/c2ccccc2C(=O)N1c1ccccc1,-30%,?,-89*,?,?,?
Cc1ccc(CNC(=O)CSc2nc3[nH]ncc3c(=O)n2-c2ccccc2)cc1,·,·,·,·,-7%,·
CCc1cc(OCCCCNCc2ccccc2)ccc1Cl,23µM*,21µM*,-102*,?,?,18µM*
COc1ccc(CC2S/C(=N/N=C/c3ccccc3O)NC2=O)cc1 (configuration not stated),-15%,3.3µM*,50,-16%,14%,0.92µM*
